# Inconclusive results are not listed. Active and inactive are the calls of the source. Calls come from the whole dose curve; as a rule, active = well fitted curve in the direction sought with a large enough effect; inconclusive = small, poorly fitted or top-dose-only effect, or another doubt; inactive = no such curve, though single readings can be large; an effect the other way counts as inactive or inconclusive.
# Target: Rap guanine nucleotide exchange factor 3 (Homo sapiens) (UniProt O95398)
# Sequence (O95398 whole entry, looked up): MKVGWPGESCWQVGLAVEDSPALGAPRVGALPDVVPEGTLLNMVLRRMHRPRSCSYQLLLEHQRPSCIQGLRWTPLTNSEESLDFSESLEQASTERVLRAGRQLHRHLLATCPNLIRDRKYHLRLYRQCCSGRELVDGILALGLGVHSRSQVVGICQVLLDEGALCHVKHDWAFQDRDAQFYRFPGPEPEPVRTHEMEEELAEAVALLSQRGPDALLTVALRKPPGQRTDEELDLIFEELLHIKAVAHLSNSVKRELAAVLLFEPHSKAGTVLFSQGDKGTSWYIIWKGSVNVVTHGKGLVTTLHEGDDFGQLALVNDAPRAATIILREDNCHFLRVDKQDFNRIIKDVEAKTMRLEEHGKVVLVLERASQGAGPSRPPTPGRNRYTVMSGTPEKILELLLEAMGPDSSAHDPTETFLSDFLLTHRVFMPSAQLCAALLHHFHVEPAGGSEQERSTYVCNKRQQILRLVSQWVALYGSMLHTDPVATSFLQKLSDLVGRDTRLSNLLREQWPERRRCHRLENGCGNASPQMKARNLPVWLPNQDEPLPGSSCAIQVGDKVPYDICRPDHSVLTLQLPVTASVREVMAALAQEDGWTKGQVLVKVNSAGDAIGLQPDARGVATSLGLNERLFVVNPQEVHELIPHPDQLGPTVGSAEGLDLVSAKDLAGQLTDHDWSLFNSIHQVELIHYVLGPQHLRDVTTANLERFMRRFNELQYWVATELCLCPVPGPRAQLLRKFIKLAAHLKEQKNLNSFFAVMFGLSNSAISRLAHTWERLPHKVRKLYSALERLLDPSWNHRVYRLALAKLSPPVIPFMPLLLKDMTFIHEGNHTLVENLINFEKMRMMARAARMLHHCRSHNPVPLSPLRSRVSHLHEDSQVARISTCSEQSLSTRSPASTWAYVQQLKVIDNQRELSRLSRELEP
# Assay: Confirmatory qHTS for agonist of cAMP-regulated guanine nucleotide exchange factor 3 (EPAC1) (AID 1645881);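 note: EPAC1 catalysed release of BODIPY-GDP from Rap1B seen as fluorescence loss; 100% = effect of cAMP agonist control; nearly all actives have a fitted effect of over 75% in size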
# Settings: EPAC1 Rap1B BODIPY-GDP exchange fluorescence, 100% = cAMP control response; series mostly up to 154 µM; activation: at the top concentration
row,SMILES,activation
1,CCc1oc2ccccc2c1C(=O)c1cc(I)c(O)c(I)c1,10.4% (inactive)
2,Cl/C(=C\n1cncn1)c1ccc(Cl)cc1Cl,5.27% (inactive)
3,C=C1c2cccc(O)c2C(O)=C2C(=O)[C@]3(O)C(O)=C(C(N)=O)C(=O)[C@@H](N(C)C)[C@@H]3[C@@H](O)[C@H]12,-5.73% (inactive)

# Target: Rap guanine nucleotide exchange factor 4 (Homo sapiens) (UniProt Q8WZA2)
# Sequence (Q8WZA2 whole entry, looked up): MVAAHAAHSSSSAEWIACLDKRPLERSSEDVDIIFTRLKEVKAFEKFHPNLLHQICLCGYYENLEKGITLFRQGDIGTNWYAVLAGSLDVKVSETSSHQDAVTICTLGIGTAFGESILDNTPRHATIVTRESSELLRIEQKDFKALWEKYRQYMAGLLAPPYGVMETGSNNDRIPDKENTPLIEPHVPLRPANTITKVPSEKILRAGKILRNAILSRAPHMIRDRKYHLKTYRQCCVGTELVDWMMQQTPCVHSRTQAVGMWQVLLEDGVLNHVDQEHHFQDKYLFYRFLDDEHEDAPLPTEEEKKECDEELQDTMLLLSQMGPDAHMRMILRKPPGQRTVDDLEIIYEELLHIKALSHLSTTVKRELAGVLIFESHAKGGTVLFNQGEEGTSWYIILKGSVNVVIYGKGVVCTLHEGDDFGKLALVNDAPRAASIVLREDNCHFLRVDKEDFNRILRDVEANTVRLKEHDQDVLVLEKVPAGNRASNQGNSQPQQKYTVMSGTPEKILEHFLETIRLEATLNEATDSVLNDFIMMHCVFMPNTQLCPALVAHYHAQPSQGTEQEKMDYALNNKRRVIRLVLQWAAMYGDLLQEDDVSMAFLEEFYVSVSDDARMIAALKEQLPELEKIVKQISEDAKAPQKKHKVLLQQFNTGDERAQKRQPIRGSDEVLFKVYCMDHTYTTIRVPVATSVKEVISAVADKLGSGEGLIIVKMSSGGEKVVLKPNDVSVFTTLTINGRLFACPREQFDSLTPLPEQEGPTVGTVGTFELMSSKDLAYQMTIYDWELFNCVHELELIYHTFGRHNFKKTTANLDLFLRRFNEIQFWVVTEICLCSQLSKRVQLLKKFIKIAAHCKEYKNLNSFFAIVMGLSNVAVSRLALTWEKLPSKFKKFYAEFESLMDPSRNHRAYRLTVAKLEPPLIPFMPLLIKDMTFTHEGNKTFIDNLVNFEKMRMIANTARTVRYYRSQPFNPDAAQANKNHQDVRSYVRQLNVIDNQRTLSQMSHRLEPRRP
# Assay: Confirmatory qHTS for agonist of cAMP-regulated guanine nucleotide exchange factor 4 (EPAC2) (AID 1645884);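 note: nucleotide exchange releases bodipy-GDP from Rap1 and this lowers its fluorescence; % is set by controls: 0 for no effect and ±100 for the full control effect; nearly all actives have a fitted effect of over 65% in size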
# Settings: EPAC2 GEF activity, Rap1B-BODIPY-GDP fluorescence, percent relative to cAMP agonist control; series mostly up to 154 µM; activation: at the top concentration
row,SMILES,activation
1,CCc1oc2ccccc2c1C(=O)c1cc(I)c(O)c(I)c1,10.1% (inactive)
2,Cl/C(=C\n1cncn1)c1ccc(Cl)cc1Cl,8.05% (inactive)
3,C=C1c2cccc(O)c2C(O)=C2C(=O)[C@]3(O)C(O)=C(C(N)=O)C(=O)[C@@H](N(C)C)[C@@H]3[C@@H](O)[C@H]12,-13.2% (inactive)

# Target: Rap guanine nucleotide exchange factor 4 (Homo sapiens) (UniProt Q8WZA2)
# Assay: Confirmatory qHTS for antagonist of cAMP-regulated guanine nucleotide exchange factor 4 (EPAC2) (AID 1645885); note: nearly all actives have a fitted effect of over 25% in size; note: potency is the fitted concentration of half-maximal effect; for activity change, negative = inhibition: % is set by controls: 0 for no effect and ±100 for the full control effect
# Settings: EPAC2 Rap1B-BODIPY-GDP exchange fluorescence, biochemical; series mostly up to 114 µM; activity change, negative = inhibition: at the top concentration
SMILES,Potency,"activity change, negative = inhibition"
CCc1oc2ccccc2c1C(=O)c1cc(I)c(O)c(I)c1,27.8 µM (active),
Cl/C(=C\n1cncn1)c1ccc(Cl)cc1Cl,,-17.7% (inactive)
C=C1c2cccc(O)c2C(O)=C2C(=O)[C@]3(O)C(O)=C(C(N)=O)C(=O)[C@@H](N(C)C)[C@@H]3[C@@H](O)[C@H]12,,-18.3% (inactive)

# From PubChem BioAssay (NCATS)
